This is an account of results in PubChem BioAssay (Tox21).

In assay [1] the target is Thyrotropin-releasing hormone receptor (Homo sapiens) (UniProt P34981). The experiment in a line: qHTS assay to identify small molecule agonists of the thyrotropin-releasing hormone receptor (TRHR) signaling pathway (AID 1346891; calls by dose curve; note: series mostly up to about 58 µM). In a few lines: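 Screening of agonists relied on calcium signalling in HEK293 cells expressing human TRHR: dye loading 2 h at 37 °C preceded compound addition and a 3-min fluorescence time course.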
(In general: In qHTS, concentration-response curves come from the screen itself.)

A short description of assay [2]: Human pregnane X receptor (PXR) small molecule agonists, qHTS cell viability counter screen (AID 1346977). Note: nearly all actives have a fitted effect of over 50% in size. Note: potency is the fitted concentration of half-maximal effect. The gist of the method:
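Tox21 qHTS format; PXR-Luc HepG2, 2,000/well, charcoal-stripped FBS 5%. Cpd exposure 24hr. Read: CellTiter-Fluor fluorescence, multiplexed with luciferase.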

Assay [3] can be described thus: Caspase-3/7 induction in HepG2 cells by small molecules, qHTS assay (AID 1346978). Note: nearly all actives have a fitted effect of over 15% in size. The gist of the method: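 Caspase-3/7 induction was measured by Caspase-Glo 3/7 luminescence (30 min, room temperature) after a 17 hr compound exposure of wild-type HepG2 cells seeded at 2,000 per well and pre-incubated 5 hr.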
A short description of assay [4]: Caspase-3/7 induction in CHO-K1 cells by small molecules, qHTS cell viability counter screen (AID 1346979). Note: nearly all actives have a fitted effect of over 35% in size. Note: potency is the fitted concentration of half-maximal effect. The gist of the method:
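CellTiter-Fluor viability check, qHTS format: wild-type CHO-K1, 16hr compound treatment, 1hr reagent incubation, fluorescence read.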

Assay [5] in a line: Caspase-3/7 induction in CHO-K1 cells by small molecules, qHTS assay (AID 1346980). Note: nearly all actives have a fitted effect of over 15% in size. The gist of the method: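 Luminescent Caspase-Glo 3/7 read (30min, room temperature) quantified apoptosis induction. Cells were wild-type CHO-K1, treated with compound for 17hr at 37 C and 5% CO2.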
Assay [6] can be described thus: Caspase-3/7 induction in HepG2 cells by small molecules, qHTS cell viability counter screen (AID 1346981). Note: nearly all actives have a fitted effect of over 30% in size. Note: potency is the fitted concentration of half-maximal effect. In a few lines:
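In this quantitative HTS counter screen, compounds delivered in DMSO were left on unmodified HepG2 cells for 16 hr at 37 C. Viability was then determined fluorometrically with CellTiter-Fluor, in parallel with caspase-3/7 induction in the same wells.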

The target of assay [7] is Nuclear receptor subfamily 1 group I member 2 (Homo sapiens) (UniProt O75469). The assay can be described thus: Human pregnane X receptor (PXR) small molecule agonists, qHTS assay (AID 1346982). Note: nearly all actives have a fitted effect of over 35% in size. In a few lines: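 Reporter HepG2 cells expressing PXR-Luc are cultured in charcoal-stripped FBS (5%), treated with compounds for 24 hr at 37 C, and assayed by ONE-Glo luminescence after 30 min at room temperature.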

The target in assay [8] is Cytochrome P450 2D6 (Homo sapiens) (UniProt P10635). The assay can be described thus: Cytochrome P450 Family 2 Subfamily D Member 6 (CYP2D6) small molecule antagonists: luciferase reporter qHTS assay (AID 1671196). Note: nearly all actives have a fitted effect of over 50% in size. Note: potency is the fitted concentration of half-maximal effect. The gist of the method: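 Test chemicals meet CYP2D6 plus proluciferin substrate (10 min, RT); NADPH regenerating solution then drives turnover for 1 h. Detection reagent halts the reaction; luminescence measured after 20 min.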

Assay [9] concerns the target Cytochrome P450 2C19 (Homo sapiens) (UniProt P33261). The assay can be described thus: Cytochrome P450 Family 2 Subfamily C Member 19 (CYP2C19) small molecule antagonists: luciferase reporter qHTS assay (AID 1671197). Note: nearly all actives have a fitted effect of over 65% in size. Note: potency is the fitted concentration of half-maximal effect. In a few lines:
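Light output is proportional to CYP2C19 activity: proluciferin substrate is converted to luciferin, then detected by a luciferin detection reagent that also stops the 1 h, 37C NADPH-driven reaction. Ketoconazole serves as positive control.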
In general terms: Reporter assays use an easily measured gene product as a stand-in for the process of interest.

For assay [10], the target named is Cytochrome P450 2C9 (Homo sapiens) (UniProt P11712). The assay can be described thus: Cytochrome P450 Family 2 Subfamily C Member 9 (CYP2C9) small molecule antagonists: luciferase reporter qHTS assay (AID 1671198). Note: nearly all actives have a fitted effect of over 50% in size. Note: potency is the fitted concentration of half-maximal effect. In a few lines:
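Enzyme-substrate mix preincubated with compound 10 min at room temperature; reaction started with NADPH regeneration solution, 1 h 37C. Luminescent luciferin product read after 20 min detection reagent.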

The target of assay [11] is Cytochrome P450 1A2 (Homo sapiens) (UniProt P05177). The assay can be described thus: Cytochrome P450 Family 1 Subfamily A Member 2 (CYP1A2) small molecule antagonists: luciferase reporter qHTS assay (AID 1671199). Note: nearly all actives have a fitted effect of over 50% in size. Note: potency is the fitted concentration of half-maximal effect. In a few lines:
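Steps: enzyme-substrate mix dispensed; test compounds and furafylline control pinned in; 10 min room temperature; NADPH regeneration solution added, 1 h; reaction stopped with luciferin detection reagent; luminescence read after 20 min.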

In assay [12] the target is Voltage-gated inwardly rectifying potassium channel KCNH2 (Homo sapiens) (UniProt Q12809). The assay can be described thus: Human Ether-a-go-go-Related Gene (hERG) channel small molecule antagonists: fluorescence cell-based qHTS assay (AID 1671200). In a few lines: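 Kinetic two-minute fluorescence traces, sampled at 1 s, were collected following thallium stimulus of U2OS cells (1000 per well) that had been cultured overnight at 37 C and loaded with FluxOR II.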
A general note: hERG is a cardiac potassium channel; its block is linked to QT prolongation.

Assay [13] has as its target Cytochrome P450 3A4 (Homo sapiens) (UniProt P08684). The experiment in a line: Cytochrome P450 Family 3 Subfamily A Member 4 (CYP3A4) small molecule antagonists: luciferase reporter qHTS assay (AID 1671201). The gist of the method: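 Proluciferin-to-luciferin conversion by CYP3A4, NADPH-regenerated, 1 h RT; luminescence read as RLU. Ketoconazole as control.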
For assay [14], the target named is Nuclear receptor subfamily 1 group I member 2 (Rattus norvegicus) (UniProt Q9R1A7). The experiment in a line: Rat pregnane X receptor (rPXR) activation by small molecules, qHTS assay (AID 1346983). Note: nearly all actives have a fitted effect of over 20% in size. The following applies: rPXR luciferase reporter cells, One-Glo luminescence, 24 h; max activation: hits give high values. In a few lines:
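Luminescent readout (One-Glo luciferase, 30 min room temperature) followed 24 hr compound treatment at 37 C of rPXR cells plated 2,000 per well and preincubated 5hr; qHTS format with compounds delivered in DMSO.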

Assay [15] has as its target Nuclear receptor subfamily 1 group I member 2 (Homo sapiens) (UniProt O75469). The assay can be described thus: CYP3A4 induction through human pregnane X receptor (PXR) by small molecules, qHTS assay (AID 1346984). Note: nearly all actives have a fitted effect of over 40% in size. In a few lines:
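Induction measured in HepG2-based DPX-2 cells co-expressing human PXR and a CYP3A4 promoter-driven luciferase. After a 24-hour compound exposure, cells received CYP3A4 luciferin substrate at 3uM final for 3 hours, and light output was then recorded.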

For assay [16] the target is unchanged. The experiment in a line: Human pregnane X receptor (PXR) activation by small molecules, qHTS assay (AID 1346985). Note: nearly all actives have a fitted effect of over 40% in size. The gist of the method:
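DPX-2 cells (HepG2 co-transfected with a PXR response element and a CYP3A4-promoter luciferase construct) were seeded at 2,000 per well, rested 5 hr at 37C, then exposed to DMSO-dissolved compounds for 24 hr. Activation was read as luciferase luminescence.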

Structures are written as SMILES. Unmarked numbers belong to inactive results. Results filed as inconclusive are left out. Active and inactive are the calls of the source. Unless noted, calls come from the whole dose curve; as a rule, active = well fitted curve in the direction sought with a large enough effect in the repeat runs; inconclusive = weak or mixed curves; inactive = no such curve, though single readings can be large; an effect the other way counts as inactive or inconclusive.
% is set by controls: 0 for no effect and ±100 for the full control effect.

Cytochrome P450 1A2 (Homo sapiens), sequence (P05177 whole entry, looked up): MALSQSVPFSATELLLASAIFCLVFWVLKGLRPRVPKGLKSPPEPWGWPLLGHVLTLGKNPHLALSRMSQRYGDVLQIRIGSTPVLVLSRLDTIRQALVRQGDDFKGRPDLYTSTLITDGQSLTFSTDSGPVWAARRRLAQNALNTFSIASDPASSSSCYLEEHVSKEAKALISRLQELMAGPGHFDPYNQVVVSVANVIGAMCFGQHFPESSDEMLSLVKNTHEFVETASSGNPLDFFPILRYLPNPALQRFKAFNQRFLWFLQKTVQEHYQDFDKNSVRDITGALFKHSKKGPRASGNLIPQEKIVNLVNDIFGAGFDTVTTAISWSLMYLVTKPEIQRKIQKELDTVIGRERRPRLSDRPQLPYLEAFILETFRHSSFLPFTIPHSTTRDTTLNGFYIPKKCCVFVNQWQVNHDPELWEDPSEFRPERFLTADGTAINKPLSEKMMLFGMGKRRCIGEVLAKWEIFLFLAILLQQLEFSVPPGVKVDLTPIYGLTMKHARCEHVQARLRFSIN
Cytochrome P450 3A4 (Homo sapiens), sequence (P08684 whole entry, looked up): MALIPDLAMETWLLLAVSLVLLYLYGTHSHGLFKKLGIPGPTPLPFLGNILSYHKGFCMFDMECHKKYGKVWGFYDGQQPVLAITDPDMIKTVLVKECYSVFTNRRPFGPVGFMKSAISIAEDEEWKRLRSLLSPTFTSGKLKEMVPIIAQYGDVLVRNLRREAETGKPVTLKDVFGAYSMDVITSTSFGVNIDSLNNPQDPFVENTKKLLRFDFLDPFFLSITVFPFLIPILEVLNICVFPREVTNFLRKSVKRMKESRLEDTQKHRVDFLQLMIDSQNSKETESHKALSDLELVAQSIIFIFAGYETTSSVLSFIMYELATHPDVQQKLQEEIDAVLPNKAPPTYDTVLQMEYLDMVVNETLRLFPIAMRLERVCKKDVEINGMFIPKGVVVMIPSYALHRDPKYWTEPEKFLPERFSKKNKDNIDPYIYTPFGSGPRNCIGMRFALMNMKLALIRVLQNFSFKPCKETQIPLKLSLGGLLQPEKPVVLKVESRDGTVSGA
Nuclear receptor subfamily 1 group I member 2 (Homo sapiens), sequence (O75469 whole entry, looked up): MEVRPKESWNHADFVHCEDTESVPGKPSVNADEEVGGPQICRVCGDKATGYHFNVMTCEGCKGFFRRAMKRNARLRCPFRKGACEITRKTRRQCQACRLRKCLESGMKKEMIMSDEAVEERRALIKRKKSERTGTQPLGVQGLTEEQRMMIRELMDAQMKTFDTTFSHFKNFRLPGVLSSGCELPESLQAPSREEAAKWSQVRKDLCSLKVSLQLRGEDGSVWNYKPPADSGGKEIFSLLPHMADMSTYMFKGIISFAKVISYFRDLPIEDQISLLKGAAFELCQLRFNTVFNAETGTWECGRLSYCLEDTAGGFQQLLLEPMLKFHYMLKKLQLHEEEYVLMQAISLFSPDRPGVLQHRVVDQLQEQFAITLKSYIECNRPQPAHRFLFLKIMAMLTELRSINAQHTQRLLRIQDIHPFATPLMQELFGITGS
Voltage-gated inwardly rectifying potassium channel KCNH2 (Homo sapiens), sequence (Q12809 whole entry, looked up): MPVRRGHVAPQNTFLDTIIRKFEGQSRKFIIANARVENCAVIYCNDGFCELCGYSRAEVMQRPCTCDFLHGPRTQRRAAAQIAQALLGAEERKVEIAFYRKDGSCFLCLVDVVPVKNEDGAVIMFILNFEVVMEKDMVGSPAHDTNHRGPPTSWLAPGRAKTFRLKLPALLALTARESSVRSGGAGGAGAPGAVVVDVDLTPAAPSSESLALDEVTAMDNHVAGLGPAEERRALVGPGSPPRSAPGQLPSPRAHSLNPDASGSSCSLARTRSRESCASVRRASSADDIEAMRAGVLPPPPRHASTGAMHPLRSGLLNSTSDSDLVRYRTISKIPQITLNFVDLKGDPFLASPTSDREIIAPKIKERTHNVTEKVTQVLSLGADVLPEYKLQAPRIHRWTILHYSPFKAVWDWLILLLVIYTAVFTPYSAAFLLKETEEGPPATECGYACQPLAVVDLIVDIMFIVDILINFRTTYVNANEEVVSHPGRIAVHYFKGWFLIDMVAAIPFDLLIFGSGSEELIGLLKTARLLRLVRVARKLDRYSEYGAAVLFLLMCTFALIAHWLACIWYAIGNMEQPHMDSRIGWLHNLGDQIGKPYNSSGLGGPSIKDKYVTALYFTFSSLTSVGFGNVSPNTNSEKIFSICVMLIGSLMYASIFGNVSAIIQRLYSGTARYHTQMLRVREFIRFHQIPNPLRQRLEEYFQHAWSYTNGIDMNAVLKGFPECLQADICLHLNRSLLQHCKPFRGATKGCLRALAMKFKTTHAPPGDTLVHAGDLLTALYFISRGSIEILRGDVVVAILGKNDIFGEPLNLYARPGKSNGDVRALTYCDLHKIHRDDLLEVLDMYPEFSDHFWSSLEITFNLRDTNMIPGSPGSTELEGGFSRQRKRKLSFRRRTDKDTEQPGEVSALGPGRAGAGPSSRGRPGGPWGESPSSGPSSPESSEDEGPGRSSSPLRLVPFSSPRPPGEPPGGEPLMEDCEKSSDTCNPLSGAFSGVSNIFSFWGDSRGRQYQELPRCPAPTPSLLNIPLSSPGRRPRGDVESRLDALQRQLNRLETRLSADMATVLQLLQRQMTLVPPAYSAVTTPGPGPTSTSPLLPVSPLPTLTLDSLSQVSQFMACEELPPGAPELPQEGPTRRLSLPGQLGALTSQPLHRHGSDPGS
Cytochrome P450 2C19 (Homo sapiens), sequence (P33261 whole entry, looked up): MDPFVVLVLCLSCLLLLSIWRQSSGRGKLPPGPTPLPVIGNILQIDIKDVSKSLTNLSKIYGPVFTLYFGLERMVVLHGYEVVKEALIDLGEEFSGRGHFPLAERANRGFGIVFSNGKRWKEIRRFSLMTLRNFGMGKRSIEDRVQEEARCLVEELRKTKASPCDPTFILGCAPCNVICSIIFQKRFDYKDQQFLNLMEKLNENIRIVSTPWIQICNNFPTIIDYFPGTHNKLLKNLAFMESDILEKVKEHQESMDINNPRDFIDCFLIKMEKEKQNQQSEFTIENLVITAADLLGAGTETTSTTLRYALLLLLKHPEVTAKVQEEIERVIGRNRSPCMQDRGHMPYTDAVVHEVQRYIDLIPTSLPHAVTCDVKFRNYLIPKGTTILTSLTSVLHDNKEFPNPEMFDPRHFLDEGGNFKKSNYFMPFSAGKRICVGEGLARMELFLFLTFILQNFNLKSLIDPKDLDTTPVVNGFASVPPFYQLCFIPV
Cytochrome P450 2D6 (Homo sapiens), sequence (P10635 whole entry, looked up): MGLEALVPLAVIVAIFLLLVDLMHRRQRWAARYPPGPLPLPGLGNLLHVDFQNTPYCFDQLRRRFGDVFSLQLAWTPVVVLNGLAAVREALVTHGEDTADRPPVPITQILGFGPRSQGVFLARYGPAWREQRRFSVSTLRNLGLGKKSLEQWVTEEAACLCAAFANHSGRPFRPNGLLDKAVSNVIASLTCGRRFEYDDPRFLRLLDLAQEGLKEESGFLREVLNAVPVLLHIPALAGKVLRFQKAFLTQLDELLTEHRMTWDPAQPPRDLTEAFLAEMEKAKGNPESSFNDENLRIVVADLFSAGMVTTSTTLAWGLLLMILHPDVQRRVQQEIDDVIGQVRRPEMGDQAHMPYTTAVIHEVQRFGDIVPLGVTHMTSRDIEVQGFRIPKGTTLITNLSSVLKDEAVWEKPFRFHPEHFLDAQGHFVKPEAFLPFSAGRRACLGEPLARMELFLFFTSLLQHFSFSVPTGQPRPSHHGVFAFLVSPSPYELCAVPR
Thyrotropin-releasing hormone receptor (Homo sapiens), sequence (P34981 whole entry, looked up): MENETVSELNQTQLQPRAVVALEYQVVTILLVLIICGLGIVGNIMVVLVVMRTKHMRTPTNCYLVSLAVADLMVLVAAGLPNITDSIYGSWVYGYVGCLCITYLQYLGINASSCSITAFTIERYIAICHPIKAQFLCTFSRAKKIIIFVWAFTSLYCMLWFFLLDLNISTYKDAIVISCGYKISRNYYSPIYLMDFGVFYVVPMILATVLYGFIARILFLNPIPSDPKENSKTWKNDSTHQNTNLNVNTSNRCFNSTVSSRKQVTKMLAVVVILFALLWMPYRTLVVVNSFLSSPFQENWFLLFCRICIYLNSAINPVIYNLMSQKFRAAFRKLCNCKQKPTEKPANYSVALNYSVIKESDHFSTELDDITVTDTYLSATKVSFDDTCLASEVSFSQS
Cytochrome P450 2C9 (Homo sapiens), sequence (P11712 whole entry, looked up): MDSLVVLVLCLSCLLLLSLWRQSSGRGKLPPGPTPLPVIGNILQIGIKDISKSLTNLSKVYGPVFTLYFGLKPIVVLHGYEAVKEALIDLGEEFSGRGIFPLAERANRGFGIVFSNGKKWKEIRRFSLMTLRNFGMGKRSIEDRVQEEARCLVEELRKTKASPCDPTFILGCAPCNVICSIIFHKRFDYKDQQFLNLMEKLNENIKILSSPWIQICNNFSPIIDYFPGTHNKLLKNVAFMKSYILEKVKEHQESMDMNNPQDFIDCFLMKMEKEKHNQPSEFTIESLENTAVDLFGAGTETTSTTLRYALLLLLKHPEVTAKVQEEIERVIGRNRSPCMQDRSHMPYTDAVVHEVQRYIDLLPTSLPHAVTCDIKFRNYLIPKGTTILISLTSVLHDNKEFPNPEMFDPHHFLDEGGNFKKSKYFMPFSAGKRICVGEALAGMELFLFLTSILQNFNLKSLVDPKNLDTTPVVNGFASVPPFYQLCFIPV
Nuclear receptor subfamily 1 group I member 2 (Rattus norvegicus), sequence (Q9R1A7 whole entry, looked up): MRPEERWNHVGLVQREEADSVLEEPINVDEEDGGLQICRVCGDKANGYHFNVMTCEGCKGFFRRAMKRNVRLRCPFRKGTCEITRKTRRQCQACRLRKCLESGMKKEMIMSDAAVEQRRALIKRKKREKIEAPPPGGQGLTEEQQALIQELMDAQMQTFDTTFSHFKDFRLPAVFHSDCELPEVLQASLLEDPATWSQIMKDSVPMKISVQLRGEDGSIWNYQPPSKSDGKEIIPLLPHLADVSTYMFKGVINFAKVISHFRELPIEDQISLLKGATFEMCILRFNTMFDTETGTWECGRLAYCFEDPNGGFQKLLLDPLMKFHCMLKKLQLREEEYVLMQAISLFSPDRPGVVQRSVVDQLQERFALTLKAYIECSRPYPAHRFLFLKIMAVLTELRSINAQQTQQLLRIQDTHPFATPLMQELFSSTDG

In the case of `CC(C)N=C=NC(C)C`, the result in [1] and in assay [5] was inactive. Moreover, the Potency entry in [2], in assay [3], in [4], in [6], in [7] and in [8] was “inactive” each time. The Potency result in assay [9], in [10] and in [11] was “inactive” each time.
Turning to `CCCCOC(=O)CCCCC(=O)OCCCC`, the molecule was classed as inactive in [1] and in assay [5]. Further, the Potency result in [2], in assay [3], in [4], in assay [6], in assay [7] and in [8] was “inactive” each time. Further, the Potency result in assay [12] and in assay [13] was “inactive” throughout. The Potency in assay [9] is 35.6 µM (active); in assay [10], 11.2 µM (active); in [11], 31.7 µM (active).
Regarding `CCc1ccc(C)cc1`, the outcome in [1] and in [5] was inactive. In addition, the Potency entry in assay [2], in [3], in [4], in assay [6], in assay [7] and in assay [8] was “inactive” in each case. Also, the Potency result in assay [9], in [10], in assay [11], in [12] and in assay [13] was “inactive” in each case.
Turning to `O=C(O)CO`, the molecule was called inactive in assay [1] and in assay [5]. The Potency result in assay [2], in [3], in assay [4], in assay [6], in assay [7] and in [8] was “inactive” each time. The Potency entry in [9], in [10], in [11], in assay [12] and in assay [13] was “inactive” throughout.
As to `O=C(NC(Cc1cc(=O)[nH]c2ccccc12)C(=O)O)c1ccc(Cl)cc1` (stereo not drawn), the call in assay [1] and in assay [5] was inactive. In addition, the Potency result in assay [2], in assay [3], in assay [4], in assay [6], in [7] and in assay [15] was “inactive” throughout. Also, the Potency entry in assay [16], in [8], in assay [9], in assay [10], in assay [11] and in assay [12] was “inactive” in each case. The Potency entry in assay [13] is “inactive”. In addition, in [14], the max activation is -0.429%.
For `CCCCCCCC(=O)OCCCCCC`, the result in assay [1] and in assay [5] was inactive. The Potency entry in [2], in assay [3], in assay [4], in [6], in assay [7] and in assay [8] was “inactive” in each case. For the same molecule, the Potency result in assay [9], in [10] and in [11] was “inactive” in each case.
`CC(O)Cn1cnc2c1c(=O)n(C)c(=O)n2C` (stereo not drawn): the molecule was classed as inactive in [1] and in [5]. The Potency entry in [2], in assay [3], in [4] and in assay [6] was “inactive” in each case.
Take `Cc1c(C2(c3cc(Br)c(O)c(Br)c3C)OS(=O)(=O)c3ccccc32)cc(Br)c(O)c1Br`: the outcome in assay [1] and in [5] was inactive. The Potency in assay [2] was 14.9 µM (active); in assay [4] it was 16.7 µM (active); in assay [6], 18.8 µM (active); in [8], 24.4 µM (active); in assay [9] it was 15.4 µM (active); in assay [10] it was 10.9 µM (active). Moreover, the Potency in [11] was 13.7 µM (active). The Potency result in [3], in assay [7] and in assay [12] was “inactive” each time.
Consider `O=S(=O)(O)CO`, for which the molecule was called inactive in [1] and in assay [5]. Moreover, the Potency entry in [2], in assay [3], in assay [4], in [6], in assay [7] and in [8] was “inactive” each time. Moreover, the Potency result in assay [10], in assay [12] and in assay [13] was “inactive” each time. The results for the Potency in [9] and in assay [11] were 35.1 µM (active) and 31.3 µM (active), respectively.
